# Sampled rows, rich in hits. Any-hit rate of the full collection: about 6%.
# D1 PAM: Potentiators of Human D1 Dopamine Receptor: qHTS | D(1A) dopamine receptor (Homo sapiens), P21728 | HEK293 TREx D1 cells, calcium flux, dopamine EC20 potentiation | potentiation, % at 10 µM | 360,000 compounds, 0.036% hits; in the data active = potentiation above about 30%; note: 0% is about no effect
# DRD3 antagonist: qHTS of D3 Dopamine Receptor Antagonist: qHTS; max response, negative = inhibition, %; D(3) dopamine receptor (Homo sapiens), P35462; AID 652054, 2013; 360,000 compounds, 2.5% hits; D3R cells, DiscoveRx beta-arrestin luminescence, antagonist mode; hits give low values; in the data active = max response below about -50%; inconclusive = no clear call, values can overlap the other calls; note: % is set by controls: 0 for no effect and ±100 for the full control effect
# Target sequence (P35462 whole entry, looked up): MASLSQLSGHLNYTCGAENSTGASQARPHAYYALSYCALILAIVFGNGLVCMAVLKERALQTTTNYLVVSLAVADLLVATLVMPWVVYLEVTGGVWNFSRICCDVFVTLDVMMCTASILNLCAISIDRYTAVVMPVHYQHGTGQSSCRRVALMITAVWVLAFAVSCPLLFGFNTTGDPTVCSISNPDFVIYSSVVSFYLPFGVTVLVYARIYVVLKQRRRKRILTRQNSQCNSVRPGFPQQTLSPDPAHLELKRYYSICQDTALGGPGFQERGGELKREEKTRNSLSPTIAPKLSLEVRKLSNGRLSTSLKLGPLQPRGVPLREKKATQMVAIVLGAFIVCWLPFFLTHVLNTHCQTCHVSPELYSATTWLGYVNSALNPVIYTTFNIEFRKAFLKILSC
#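 Cells expressing the human receptor were seeded at 1500 cells/well, incubated overnight at 37 degrees C in 5% CO2, then exposed to library compounds with dopamine controls for 90 minutes at 37 degrees C before luminescent detection.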
# D1 ag: Allosteric Agonists of the Human D1 Dopamine Receptor: qHTS | D(1A) dopamine receptor (Homo sapiens), P21728 | HEK293 T-REx D1 cells, calcium flux, agonist mode | activation, % at 2 µM | 360,000 compounds, 1% hits | AID 504660, 2011; in the data active = activation above about 30%; note: 0% is about no effect
#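 Agonism was scored from calcium flux recorded over 180 s (1 read/s) after pintool compound addition, following a 10-cycle baseline. Cells were inducible force-coupled HEK293 TREx D1, plated overnight at 30 C and loaded with no-wash calcium dye.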
# DRD3 agonist: qHTS of D3 Dopamine Receptor Agonist: qHTS. D(3) dopamine receptor (Homo sapiens), P35462. D3R DiscoveRx beta-arrestin cells, luminescence, 90 min. max activation, %. 410,000 compounds, 0.58% hits. AID 652048, 2013; in the data active = max activation above about 30%; note: 0% is about no effect
#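 Agonist-mode cell screen: cells plated at 1500/well and incubated overnight at 37 °C, then exposed to library compounds for 90 min at 37 °C. Detection reagent was added for 30–60 min at room temperature, and luminescence was read.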
# D1 antag: Antagonist of Human D 1 Dopamine Receptor: qHTS | D(1A) dopamine receptor (Homo sapiens), P21728 | HEK293 TREx D1 cells, calcium flux, dopamine EC80; hits give low values | activity change, negative = inhibition, % at 10 µM | 360,000 compounds, 3.2% hits; in the data active = activity change below about -30%; note: % is set by controls: 0 for no effect and ±100 for the full control effect
#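 Cells carrying a force-coupled, tetracycline-inducible human D1 receptor report calcium flux. Each well gets a 10 s baseline, compound with 180 s monitoring, then an EC80 dopamine stimulus with a second 180 s kinetic read.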
# An asterisk follows results filed as active; u = inconclusive; x = no result shown; ! = a repeat was not active.
SMILES,D1 PAM,DRD3 antagonist,D1 ag,DRD3 agonist,D1 antag
CNC[C@H](O)c1cccc(O)c1,-5.8,-14.2,0.8,44.6*!,-72.6*
S=c1[nH]nc(-c2ccco2)n1Cc1ccccc1,-2.6,-80.7*,9.0,-2.3,-7.0
CCOc1ccc2c(c1)sc1nc(=O)n(-c3ccc(Cl)c(Cl)c3)c(=O)n12,1.1,x,0.1,4.8,9.7
NC(=O)c1ccc(-n2nnnc2Oc2ccccc2)cc1,1.5,20.3,-2.2,-3.5,-49.0*
N#Cc1cc2cc3c(cc2nc1SCC(=O)OC1CCCCC1)OCO3,5.7,-10.1,9.1,0.4,-31.6*
CN(C)c1ccc(C(C(=O)NCC2CCCO2)N(C(=O)c2snc(C(N)=O)c2N)c2ccccc2)cc1 (centres undefined),-6.3,47.2,3.4,4.8,-14.5
CCOc1cccc(CC(=O)NCc2ccc3c(c2)CCN3C(=O)c2cccc(C)c2)c1OCC,0.8,x,4.6,2.6,2.7
Cc1ccc2c(c1)N(C(=O)CCC(=O)NCc1ccccc1Cl)CC(C)O2 (centres undefined),-3.5,x,0.8,-6.2,-1.2
Cc1cccc(C)c1NC(=O)Cn1c(=O)n(CCC(=O)NCc2ccc3c(c2)OCO3)c(=O)c2sccc21,3.0,x,-0.3,8.4,-3.0
CC(C)Cc1nn2cc(-c3cccc(Br)c3)nc2s1,4.5,x,4.2,65.8*,4.4
NCCCC[C@H](NC(=O)[C@@H]1CCCN1C(=O)[C@@H]1CSSC[C@H](NC(=O)CNC(=O)CNC(=O)CN)C(=O)N[C@@H](Cc2ccc(O)cc2)C(=O)N[C@@H](Cc2ccccc2)C(=O)N[C@@H](CCC(N)=O)C(=O)N[C@@H](CC(N)=O)C(=O)N1)C(=O)NCC(N)=O,x,x,x,-15.6,x
O=C(COCc1cc(-c2ccc(F)cc2)on1)Nc1cccc(C(F)(F)F)c1,0.3,x,5.3,2.9,-12.7
O=C1[C@@H]2CSC(c3ccc(Cl)cc3)N2C(=O)N1c1ccccc1 (some centres undefined),0.5,x,7.4,4.1,-4.7
Cc1ccc(C(=O)Nc2nnc(CC(=O)N/N=C/c3ccc(O)c(O)c3)s2)cc1,-5.5,-8.3,1.2,2.7,0.4
CCOc1ccccc1C(=O)Nc1c(NC)c2ccccc2oc1=O,5.5,x,3.3,9.2,12.3
COc1ccc(NC(=O)C(=O)NCCN2CCN(C(=O)c3ccco3)CC2)cc1,-1.5,9.4,-2.3,56.4*,24.8
COC(=O)c1ccc(Sc2ccccn2)c([N+](=O)[O-])c1,-8.6,-3.4,1.3,-2.9,-34.3*
CCOC(=O)c1cccc(NS(=O)(=O)c2cc3c(cc2C)NC(=O)CO3)c1,-4.0,x,1.4,1.2,-46.4*
Cc1cn2c(=O)cc(COc3cccc(NC(=O)c4ccc(C(C)(C)C)cc4)c3)nc2s1,-0.8,x,0.7,-5.5,-0.8
Cc1ccc(C)c(NC(=S)NNC(=O)c2ccco2)c1,-8.0,9.3,2.5,0.0,-35.3*
CCOC(=O)Cn1nc(C)n(-c2ccc(Br)cc2)c1=O,13.8,-1.0,1.6,1.3,-47.6*
COc1ccc2c(Cl)c(C(=O)N/N=C/c3ccc4c(c3)OCO4)sc2c1,-7.3,5.9,2.9,2.9,12.8
Cc1cc([N+](=O)[O-])ccc1NCc1ccccc1,-5.0,-6.4,0.6,-2.6,-31.9*
CC(=O)OCc1ccccc1Sc1ccccc1C(=O)NCc1ccccc1,11.2,6.6,3.0,4.5,-44.7*
CC(C)c1ccc(-n2cnn(-c3ncccc3[N+](=O)[O-])c2=O)cc1,6.8,-83.2*,3.7,-20.2,-7.7
SMILES,D1 PAM,DRD3 antagonist,D1 ag,DRD3 agonist,D1 antag
COC(=O)C1CCN(c2csc3ccc(Cl)cc3c2=O)CC1,7.0,x,2.6,11.0,7.9
Cc1ccc(CN2CCC2(C)C(=O)NC2CCc3ccccc32)cc1 (centres undefined),x,16.5,x,3.7,x
COc1ccc(OCC(O)CN2CCOCC2)cc1 (centres undefined),-11.4,11.4,0.5,1.4,-6.3
Cc1ccc(S(=O)(=O)N2CCN(Cc3ccccc3Cl)CC2)cc1,-0.9,x,0.7,-28.1,-8.1
c1ccc(COCCN2CCN(CCOCc3ccccc3)CC2)cc1,-0.9,-69.0*,-0.6,4.7,-14.9
O=C(NCCS(=O)(=O)N1CCN(c2ccccc2F)CC1)c1ccco1,-1.7,-8.5,-0.1,-9.2,1.3
Nc1[nH]n2c(=O)c3c(nc2c1N=Nc1ccc(Cl)cc1)CCCC3,-13.8,33.0,1.6,-13.8,-49.8*
COc1ccc(C2=Nn3c(nnc3-c3ccccc3OC)SC2)cc1,14.6,x,1.7,x,-26.7
Cc1cc(C)n(-c2nnc(Nc3ccc(C)c(Cl)c3)c3ccccc23)n1,-5.8,x,1.2,-9.5,-39.9*
COCCCn1c(SCC(=O)Nc2ccc(OC)cc2)nc2c(sc3ccccc32)c1=O,1.1,x,3.2,6.2,-22.1

# Screening data from PubChem.
